67 compounds from paper PMC4552634, “A New Set of Chemical Starting Points with Plasmodium falciparum Transmission-Blocking Potential for Antimalarial Drug Discovery” (PLoS ONE, 2015) can be followed below.

The whole screen tested about 13,000 compounds, of which about 3,200 (25%) showed an effect of 50% or more. This is one part of the list.

This test has as its system P. falciparum stage V gametocytes. Further details: BacTiter-Glo ATP luminescence viability of purified stage V gametocytes in 384-well plates, per cent inhibition versus DMSO. The settings on record: 48 h, 5 µM; inhibitor.
The term % Inhibition denotes the drop in the measured response relative to a control, in per cent. Take `O=C(/C=C/c1ccc(Cl)c(Cl)c1)NCCCCCCN1CCN(C(=O)Nc2cc(Cl)nc(Cl)c2)CC1` [TCMDC-135891]: the “% Inhibition” value was -18.09%.

Take `CCCNCc1ccc(-c2ccc(CN(CCOC)C(=O)c3nn(-c4ccccc4)nc3C)cc2)nc1` [TCMDC-141549]: the “% Inhibition” value was determined as 77.73%.

Take `CSc1ccc(CN2CCC(CNC(=O)c3cc(-c4ccccc4F)cs3)C2)cc1.O=C(O)C(F)(F)F` (stereo not shown) [TCMDC-134460]: the “% Inhibition” value amounted to 78.38%.

As for `CS(=O)(=O)n1c(CN2CCN(c3ncc(C(F)(F)F)cc3Cl)CC2)nc2ccccc21` [TCMDC-134291], the “% Inhibition” value is listed as 88.45%.

For `CCC(NC[C@@H](O)[C@H](Cc1ccccc1)NC(=O)c1cc(C2CCCC2)cc(N2CCCC2=O)c1)c1cccc(Cl)c1` (stereo partly shown) [TCMDC-135265], the “% Inhibition” value was 4.239%.

As to `Clc1ccc(-c2ccc(CNCCCN3CCCC3)cc2)cc1` [TCMDC-140148], the “% Inhibition” value was found to be 75.83%.

Turning to `O=C(Nc1ccc2c(c1)CCCN2S(=O)(=O)c1cccs1)c1cc([N+](=O)[O-])ccc1Cl` [TCMDC-125153], the “% Inhibition” value is reported as 96.55%.

For `O=C(Nc1ccc(C(F)(F)F)cc1)c1ccc(S(=O)(=O)NC2CCN(CC3CCCCC3)C2)cc1` (stereo not shown) [TCMDC-133674], the “% Inhibition” value was -14.42%.

`Cc1cc(N[C@@H](CC(C)C)C(=O)NCc2cccc(F)c2)nc(NCCc2ccc(F)cc2)n1` [TCMDC-134792]: the “% Inhibition” value was 53.15%.

As for `CN1CCN(c2cc3c(cc2Cl)CCN3C(=O)Cc2ccc(Cl)c(NC(=O)Nc3cccc(C#N)c3)c2)CC1` [TCMDC-139474], the “% Inhibition” value was 3.911%.

Consider `COc1ccc(CNCc2cccc(-c3ccc(-c4nc5cccc(C)c5[nH]4)s3)c2)cc1.O=C(O)C(F)(F)F` [TCMDC-132722], for which the “% Inhibition” value is recorded as 2.559%.

Regarding `CN(C)Cc1ccc(-c2cc3c(Nc4ccc(OCc5cccc(F)c5)c(Cl)c4)ncnc3s2)[nH]1` [TCMDC-135468], the “% Inhibition” value stood at 11.16%.

For `CCOC(=O)C1CCN(CCOc2cc(NC(=O)/C=C/c3ccccc3Cl)ccc2Br)CC1` [TCMDC-140963], the “% Inhibition” value was -16.5%.

Turning to `O=C(Nc1nccs1)c1cn(-c2ccccc2)nc1-c1ccc(Cl)s1` [TCMDC-123623], the “% Inhibition” value is listed as 9.788%.

Turning to `CC1CN=C(c2ccc(NC(=O)c3ccc(C(=O)Nc4ccc(C5=NCC(C)N5)cc4)cc3)cc2)N1` (stereo not drawn) [TCMDC-137474], the “% Inhibition” value is recorded as 8.984%.

As to `COc1ccc(C(=O)CCC(=O)N(Cc2ccc(-c3ccc(CNCCc4ccccc4)cn3)cc2)C(C)CN(C)C)cc1F` (stereo not shown) [TCMDC-141554], the “% Inhibition” value is reported as 109.3%.

Regarding `OCC1CCN(Cc2cccc(-c3cccc(-c4nc5ccc(C(F)(F)F)cc5[nH]4)c3)c2)CC1` [TCMDC-133129], the “% Inhibition” value worked out at 41.06%.

As to `Cn1nc(-c2cccc(CNCc3ccccc3)c2)c2cnc(NC3CCCC3)nc21` [TCMDC-134839], the “% Inhibition” value is -3.994%.

As for `Cc1ccc(C)c(Sc2ccc(NC(=O)CN3CCN(C(=O)c4ccco4)CC3)cc2)c1` [TCMDC-124860], the “% Inhibition” value was found to be -17.66%.

In the case of `O=C(Nc1ccc([N+](=O)[O-])cc1)Nc1cc(C(F)(F)F)ccc1F` [TCMDC-124367], the “% Inhibition” value is on record as -37.77%.

On to `CCCN(Cc1nnc(-c2cccs2)o1)C(=O)CSc1nnnn1-c1ccc(C)c(C)c1` [TCMDC-125240], for which the “% Inhibition” value is on record as 7.835%.

Take `CCCCNCc1ccc(-c2nc(CN(Cc3ccc(Cl)c(Cl)c3)C(=O)CN(C)C)cs2)cc1` [TCMDC-141703]: the “% Inhibition” value is given as 68.39%.

For `Cc1c(C)c2c(c(C)c1O)CC[C@](C)(C(=O)N1CCC(CN3CCC(c4c[nH]c5ccccc45)CC3)CC1)O2` [TCMDC-139892], the “% Inhibition” value was -67.77%.

Regarding `CCC(C)NC(=O)Nc1cccc(-c2cccc(-c3nc4c(C)cccc4[nH]3)c2)c1` (stereo not shown) [TCMDC-133239], the “% Inhibition” value is 36.1%.

As for `O=S(=O)(NCCN1CCCC1)c1ccc(-c2ccc(CNCc3ccccc3)cc2)cc1F` [TCMDC-132236], the “% Inhibition” value stood at 50.96%.

On to `Cn1cnnc1Sc1ccc(CN2CCOc3ccc(C4=CCCCC4)cc3C2)o1` [TCMDC-124661], for which the “% Inhibition” value is reported as -23.49%.

On to `Nc1ncc(-c2cn[nH]c2)cc1-c1nc2ncc(Cl)cc2[nH]1` [TCMDC-133562], for which the “% Inhibition” value is given as -10.74%.

Turning to `COc1ccc(NC(=O)[C@H](Cc2ccccc2)Nc2cc(C)nc(Nc3ccccc3)n2)cc1` [TCMDC-134733], the “% Inhibition” value is reported as -3.042%.

`COc1ccc2nccc([C@@H](O)CN3CCC(NC(=O)C(=O)c4c[nH]c5c(C)cccc45)CC3)c2c1` [TCMDC-141107]: the “% Inhibition” value worked out at -28.63%.

For the compound `Nc1nc(N)c2nc(C3CC=CCC3)c(N)nc2n1` (stereo not drawn) [TCMDC-141989], the “% Inhibition” value stood at 6.679%.

Take `Clc1ccc(CNCC2CCN(CC3CCCCC3)CC2)cc1Cl` [TCMDC-139467]: the “% Inhibition” value is listed as -4.599%.

As to `O=C(Nc1ccc2c(ccn2C2CCCN(Cc3cc(F)cc(F)c3F)CC2)c1)c1ccco1` (stereo not shown) [TCMDC-135087], the “% Inhibition” value was 26.42%.

`Cc1ccc(CNC(=O)[C@H](Cc2ccccc2)Nc2cc(C)nc(Nc3ccccc3)n2)cc1` [TCMDC-134858]: the “% Inhibition” value is reported as 7.065%.

Consider `FC(F)(F)c1ccc2nc(-c3ccc(-c4ccc(CNCc5ccccc5)cc4)cc3)[nH]c2c1` [TCMDC-132705], for which the “% Inhibition” value worked out at 55.9%.

As to `CNc1nc(N/N=C/c2cc3c(cc2[N+](=O)[O-])OCO3)nc(Nc2cccc(C(F)(F)F)c2)n1` [TCMDC-124216], the “% Inhibition” value stood at 15.24%.

As to `CCn1ccc2c(N3CCCS3(=O)=O)cc(C(=O)N[C@@H](Cc3ccccc3)[C@H](O)CNC3CCCCC3)cc21` [TCMDC-135315], the “% Inhibition” value stood at 41.25%.

Consider `Cc1ccc(-c2ccc3c(c2)C=C(C(=O)NC2CCN(CCNC(=O)c4cccc(C(F)(F)F)c4)CC2)CCC3)cc1` [TCMDC-141948], for which the “% Inhibition” value was -9.898%.

In the case of `CCN(CC)CCCNc1ncc2c(-c3ccc(NC(=O)Nc4cc(C(F)(F)F)ccc4F)cc3)nn(C)c2n1` [TCMDC-141583], the “% Inhibition” value was 96.86%.

Turning to `COc1ccc(CN2CCC(NCc3cccc(C(F)(F)F)c3)CC2)cc1` [TCMDC-141652], the “% Inhibition” value stood at 21.67%.

Take `CC(=O)c1ccc(NC(=O)Nc2ccc(N(C)c3ccnc(Nc4cccc(CS(C)(=O)=O)c4)n3)cc2)cc1` [TCMDC-138736]: the “% Inhibition” value is -10.01%.

Take `CN1CCC(N2CCN(CCOc3cc(NC(=O)/C=C/c4ccccc4Cl)ccc3Br)CC2)CC1` [TCMDC-140962]: the “% Inhibition” value was found to be 101%.

Regarding `O=C(Nc1ccc(OC2CCN(Cc3ccsc3)CC2)c(Cl)c1)c1ccc(F)cc1` [TCMDC-134272], the “% Inhibition” value came out at -4.957%.

For `O=C(Nc1ccsc1)Nc1cccc(-c2cccc(-c3nc4ccccc4[nH]3)c2)c1` [TCMDC-133212], the “% Inhibition” value was -2.113%.

For `Clc1cc(Cl)c2cc(CN[C@H]3CCC[C@@H]3CNc3nc4ccccc4[nH]3)[nH]c2c1` [TCMDC-139878], the “% Inhibition” value is on record as 63.13%.

Consider `Cc1cc(=O)c(-c2ccc(Oc3ccc(OC(F)(F)F)cc3)cc2)c(C)[nH]1` [TCMDC-137390], for which the “% Inhibition” value is on record as 34.7%.

Consider `c1ccc(-c2ccc(-c3csc(Nc4ccncc4)n3)cc2)cc1` [TCMDC-139026], for which the “% Inhibition” value is 62.72%.

For `CC(C)c1ccc(C=CC(=O)NC2CCC(CN3CCC(c4c[nH]c5ccccc45)CC3)CC2)cc1` (stereo not drawn) [TCMDC-139936], the “% Inhibition” value is listed as 103.3%.

As for `CCCNC(=O)C1Cc2c([nH]c3ccc(Br)cc23)C2(CCN(CCc3ccccc3)CC2)N1` (stereo not shown) [TCMDC-141184], the “% Inhibition” value is recorded as 7.991%.

Turning to `O=C(/C=C/c1ccc(Cl)c(Cl)c1)NCCCCCN1CCC(NC(=O)NC2CCCCCC2)CC1` [TCMDC-135698], the “% Inhibition” value was -24.64%.

Consider `CC(C)[C@H](NC(=O)c1ccc(O)c(-c2ccc(Cl)c(Cl)c2)c1)C(=O)NCCN(C)C` [TCMDC-140863], for which the “% Inhibition” value is 10.43%.

As for `CC1CN(Cc2ccc(-c3cccc(-c4nc5ccc(F)cc5[nH]4)c3)cc2)CC(C)O1` (stereo not shown) [TCMDC-133813], the “% Inhibition” value was determined as -17.46%.

On to `CCCN(CCC)c1nn2c(=O)c(C(=O)N3CCN(Cc4ccccc4)CC3)cnc2s1` [TCMDC-125272], for which the “% Inhibition” value is reported as -5.242%.

Turning to `CN(C)CCNc1ncnc2c1[nH]c1ccc(Br)cc12` [TCMDC-124584], the “% Inhibition” value was 3.603%.

Turning to `Cc1[nH]c(C)c(-c2ccc(-c3ccc(C#N)cc3)nc2)c(=O)c1Br` [TCMDC-136169], the “% Inhibition” value is on record as 28.48%.

Regarding `Cc1cc(NCCC(=O)Nc2ccccc2)nc(NCCc2cccs2)n1` [TCMDC-134872], the “% Inhibition” value is given as 26.35%.

As for `O=S(=O)(Nc1cc2c(cc1O)CCNCC2)c1ccc(-c2ccc(Cl)cc2)cc1` [TCMDC-141497], the “% Inhibition” value is recorded as -93.89%.

Turning to `Nc1cccc(CNCc2ccc(-c3ccc(-c4nc5cc(C(F)(F)F)ccc5[nH]4)s3)cc2)c1.O=C(O)C(F)(F)F` [TCMDC-132939], the “% Inhibition” value stood at -86.12%.

For the compound `CN(C)Cc1ccc(-c2ccc(NC(=O)c3ccc4c(=O)n(Cc5ccoc5)cnc4c3)cc2)cc1` [TCMDC-132368], the “% Inhibition” value was 79.58%.

As to `O=[N+]([O-])c1cccc(NC(=S)N2CCCN(Cc3ccc(C(F)(F)F)cc3)CC2)c1` [TCMDC-141016], the “% Inhibition” value is recorded as 26.08%.

On to `OCCN1CCN(Cc2ccc(-c3cccc(-c4nc5ccc(F)cc5[nH]4)c3)cc2)CC1` [TCMDC-133032], for which the “% Inhibition” value came to -6.536%.

In the case of `CCN(CC)CCN(Cc1ccc(-c2ccc(C(F)(F)F)cc2)cc1)C(=O)Cn1cc(CCCCc2cccc(F)c2F)c(=O)c2ccccc21` [TCMDC-141340], the “% Inhibition” value is on record as 60.46%.

For the compound `O=C(NCCN1CCCC1)c1cccc(-c2ccc(-c3nc4ccccc4[nH]3)cc2)c1` [TCMDC-132324], the “% Inhibition” value is given as -2.761%.

For `Cc1[nH]c(C)c(-c2ccc(Oc3ccc(Cl)cc3)cc2)c(=O)c1I` [TCMDC-137393], the “% Inhibition” value stood at 12.14%.

Turning to `COc1cccc(CN2CCCC(OC(c3ccc(F)cc3)c3ccc(F)cc3)C2)c1O` (stereo not shown) [TCMDC-136167], the “% Inhibition” value is given as -3.055%.

Consider `CCc1cc(OC)c(C(=O)NC2CCN(C[C@H](O)c3ccnc4ccc(OC)cc34)CC2)cc1Br` [TCMDC-141169], for which the “% Inhibition” value is given as -16.9%.

Turning to `CCCCCCCOc1ccc(NC(=O)Nc2ccc(Cn3ncc(N4CCCNCC4)c(Cl)c3=O)cc2)cc1` [TCMDC-133318], the “% Inhibition” value was determined as 42.33%.

For `CCc1cccc(NC(=O)/C=C/c2ccc3c(c2)CN(C)CC3)c1` [TCMDC-139241], the “% Inhibition” value is given as 27.65%.
